Screens: PubChem, Broad Institute
RAD54 inh = inhibitors of human RAD54 branch migration, primary screen, biochemical, fluorescence, single point; DNA repair and recombination protein RAD54-like (Homo sapiens), Q92698; RAD54 Holliday junction branch migration, FAM/BHQ fluorescence; inhibition, % at 10.4 µM; actives 0.14% (n = 360,000);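 active = mean normalized replicate activity at least 40 and at least half of replicates scoring 40 or more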;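 note: inhibitors cause a drop in the FAM fluorescence signal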
PGC1a acetyl inh = inhibitors of PGC1a acetylation signal, primary screen, cell-based, U2OS, AlphaScreen, inhibitor mode. AID 651687, 2012. AlphaScreen anti-acetyl-lysine; with virally co-expressed GCN5 acetyltransferase. inhibition, % at 15.6 µM. actives 0.17% (n = 350,000);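 active = every replicate shows inhibition of at least 40%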
ERAP1 HTS inh = human ERAP1 aminopeptidase inhibitors, primary screen, biochemical, single point, plate reader; Endoplasmic reticulum aminopeptidase 1 (Homo sapiens), Q9NZ08; recombinant ERAP1, Leu-AMC fluorescence, 60 min; inhibition, % at 10.7 µM; actives 0.15% (n = 340,000); AID 652197, 2013;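 active = mean replicate inhibition of at least 30%, or all replicates individually reaching that 30% level; inactive = mean below 30% and not every replicate reaching it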
INS-1E GSIS act = GLuc luminescence reporter in INS-1E cells, primary screen for activators of glucose-dependent secretion of insulin | INS-1E GLuc reporter insulin secretion, 2-3 h | activation, % at 16.6 µM | actives 0.61% (n = 370,000);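 active = lowest replicate activation of at least 40%, so every replicate reaches that level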
AF4-AF9 inh = inhibitors of AF4 peptide binding to AF9, primary screen, biochemical, AlphaScreen, biotin-AF4 peptide, FLAG-AF9, single point; inhibition, % at 10 µM; Protein AF-9 (Homo sapiens), P42568; actives 0.47% (n = 350,000);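 active = every replicate reaching a set inhibition limit, whatever the replicate mean, cut at about 25% in these data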
RAD52 anneal inh = RAD52 DNA annealing inhibitors, primary screen, biochemical, FRET, single point, set 2 | DNA repair protein RAD52 homolog (Homo sapiens), P43351 | recombinant RAD52 DNA annealing, FRET fluorescence | inhibition, % at 18.7 µM | actives 0.46% (n = 360,000) | AID 651710, 2012;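 active = every replicate showing at least 50% inhibition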
Target sequence (P43351 whole entry, looked up): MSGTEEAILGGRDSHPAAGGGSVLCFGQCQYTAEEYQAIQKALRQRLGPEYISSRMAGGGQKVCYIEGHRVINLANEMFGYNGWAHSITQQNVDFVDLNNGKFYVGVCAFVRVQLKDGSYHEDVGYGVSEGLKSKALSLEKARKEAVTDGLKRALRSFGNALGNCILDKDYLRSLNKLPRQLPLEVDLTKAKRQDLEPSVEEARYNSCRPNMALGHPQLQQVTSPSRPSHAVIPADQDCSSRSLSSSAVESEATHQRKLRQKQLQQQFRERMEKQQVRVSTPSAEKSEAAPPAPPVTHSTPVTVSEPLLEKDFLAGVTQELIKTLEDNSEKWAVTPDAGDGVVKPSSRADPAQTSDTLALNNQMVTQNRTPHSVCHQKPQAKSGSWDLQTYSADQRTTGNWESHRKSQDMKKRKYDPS
RAD52 DNA ctr = DNA-binding compounds via dye displacement, dose response, artefact control for RAD52 inhibitor project, biochemical, fluorescence polarization, cherry-pick | actives 8% (n = 1,000) | AC50, µM | shares compounds with RAD52 anneal inh | AID 652128, 2013 | Salmon sperm DNA/acridine orange FP displacement;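 active = fitted half-maximal concentration for signal loss at or below twice the highest dose tested, in every separate run, actives reach about 64 µM in these data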
Of the large screens only hits and unclear results are named; the others gave an inactive call (follow-up assays come after a bar, where shown). The list is not random: actives were taken first. Their share in the collection is about 1.4%.

CC(=O)c1c(NCCc2ccccc2)nc(=S)n(-c2ccccc2)c1C	RAD52 anneal inh 58 (no result: RAD54 inh) | RAD52 DNA ctr inactive
CCCN(C)C[C@H]1OCCCC[C@@H](C)Oc2ccc(NC(=O)c3ccncc3)cc2C(=O)N([C@@H](C)CO)C[C@H]1C	none (no result: RAD54 inh, ERAP1 HTS inh, AF4-AF9 inh, RAD52 anneal inh)
CNC(=O)C[C@H]1CC[C@H]2[C@H](COc3ccc(NC(=O)Nc4ccc(Cl)cc4)cc3C(=O)N2C)O1	none
CCN(CC)S(=O)(=O)c1ccc(O)c(NC(=O)COc2ccc(S(=O)(=O)N3CCOCC3)cc2)c1	none (no result: PGC1a acetyl inh)
COC(=O)[C@H]1[C@H](CO)[C@H]2Cn3c(ccc(-c4ccccc4)c3=O)[C@H]2N1CCc1ccccc1	none
CC12C(=O)N(c3nccs3)C(=O)C1(C)C1CCC2O1 (stereo not drawn)	none
CC(C)NC(=O)N(C)C[C@@H]1Oc2c(NC(=O)Nc3ccc4c(c3)OCO4)cccc2C(=O)N([C@@H](C)CO)C[C@@H]1C	none (no result: ERAP1 HTS inh, AF4-AF9 inh, RAD52 anneal inh)
C[C@@H]1CNCCN1c1ccc(N2CCS(=O)(=O)CC2)c(C#N)c1	RAD52 anneal inh 55 (no result: RAD54 inh, PGC1a acetyl inh, AF4-AF9 inh) | RAD52 DNA ctr inactive
O=C(NCCCCCCCN1CCCCCCC1)C(C1CCCCC1)C1CCCCC1	AF4-AF9 inh inconclusive, RAD52 anneal inh 81.8 (no result: RAD54 inh, INS-1E GSIS act) | RAD52 DNA ctr inactive
C[C@H]1CCCCO[C@H](CN(C)C(=O)c2ccncc2)[C@@H](C)CN([C@@H](C)CO)C(=O)c2cc(NS(C)(=O)=O)ccc2O1	none
CC(C)N1CCc2c(sc(NC(=O)c3cc4cc([N+](=O)[O-])ccc4s3)c2C(N)=O)C1	RAD52 anneal inh 56.5 (no result: PGC1a acetyl inh) | RAD52 DNA ctr inactive
Cn1c(SCC(=O)N2CCCC2)nc2ccccc21	none (no result: RAD54 inh, PGC1a acetyl inh)
CCc1nc(SCC(=O)Nc2ccccc2C)n[nH]1	none (no result: PGC1a acetyl inh)
OC[C@H]1Nc2ccc(C#Cc3ccc(F)cc3)cc2[C@@H]2[C@H]1CCN2Cc1nccs1	none (no result: ERAP1 HTS inh, AF4-AF9 inh, RAD52 anneal inh)
O=C(Nc1ccc(F)cc1)N1CCCCN2[C@H](CO)[C@@H](c3ccc(C#Cc4ccccc4)cc3)[C@H]2C1	none
CC(=O)Nc1cccc(N/C(N)=N/c2nc(C)cc(C)n2)c1	RAD52 anneal inh 57 (no result: RAD54 inh, PGC1a acetyl inh) | RAD52 DNA ctr inactive
CCn1c2ccccc2c2cc(CN3CCN(Cc4cc(OC)ccc4O)CC3)ccc21	RAD52 anneal inh 54 | RAD52 DNA ctr inactive
OC[C@@H]1CN(CCc2ccccc2)C[C@H](n2cnc3c(NCc4ccc(F)cc4)ncnc32)O1	RAD52 anneal inh 75 (no result: INS-1E GSIS act) | RAD52 DNA ctr inactive
O=C(c1ccc(Cn2c(=S)[nH]c3ccc(N4CCOCC4)cc3c2=O)cc1)N1CCC(N2CCCCC2)CC1	RAD52 anneal inh 87.2 (no result: RAD54 inh) | RAD52 DNA ctr inactive
COc1cccc2sc3ccc(C#CC4(N)CCCCC4)cc3c(=O)c12	RAD54 inh inconclusive, RAD52 anneal inh 89.6 (no result: PGC1a acetyl inh, INS-1E GSIS act) | RAD52 DNA ctr inactive
CC(C)n1c2ccccc2c2cc([N+](=O)[O-])ccc21	none (no result: RAD54 inh, PGC1a acetyl inh)
C[C@@H]1CN([C@@H](C)CO)C(=O)c2cccc(NC(=O)Nc3ccc(C(F)(F)F)cc3)c2O[C@@H]1CN(C)Cc1ccc(C(=O)Nc2ccccc2N)cc1	none (no result: RAD54 inh)
CCn1c(SCC(N)=O)nc2sc3c(c2c1=O)CCN(C)C3	RAD52 anneal inh 56.0 (no result: ERAP1 HTS inh, INS-1E GSIS act) | RAD52 DNA ctr inactive
O=c1oc(-c2ccccc2Br)nc2ccccc12	RAD52 anneal inh 101.9 (no result: PGC1a acetyl inh) | RAD52 DNA ctr inactive
CC(C)NC(=O)Nc1ccc2c(c1)C(=O)N([C@H](C)CO)C[C@@H](C)[C@H](CN(C)S(=O)(=O)c1ccccc1)OCCCC[C@H](C)O2	none
CC(C)NC(=O)N1CC(c2ccccc2)C(c2ccc(Cl)cc2)=N1 (stereo not drawn)	RAD52 anneal inh 97.5 (no result: PGC1a acetyl inh) | RAD52 DNA ctr inactive
COc1cc2cnc(CCCC#N)cc2cc1OC	none (no result: INS-1E GSIS act)
Nc1cc(N)cc(C(=O)c2ccccc2)c1	RAD52 anneal inh 89 | RAD52 DNA ctr inactive
C(#Cc1ccccc1)C[N+]1(CC#Cc2cccc3ccccc23)CCCC1	RAD52 anneal inh 65.9 (no result: RAD54 inh, PGC1a acetyl inh) | RAD52 DNA ctr inactive
CN(C)CCCNc1cc(O)c2ncccc2c1	AF4-AF9 inh 76.2, RAD52 anneal inh 69.9 | RAD52 DNA ctr inactive
CCCN1C[C@H](C)[C@H](OC)CN(C)C(=O)c2ccc(NC(=O)CC)cc2OC[C@H]1C	none (no result: RAD54 inh, ERAP1 HTS inh, AF4-AF9 inh, RAD52 anneal inh)
Cc1ccc(S(=O)(=O)N[C@H]2CC[C@@H](CCNC(=O)C3CC3)O[C@H]2CO)cc1	none
C#CCOCCOCCOCCNc1nc(N2CCN(C(=O)[C@H](CCCCN)n3cc([C@@H](N)[C@H](C)CC)nn3)CC2)nc(N2CCN(C(=O)[C@H](CCCCN)n3cc([C@@H](N)CC(N)=O)nn3)CC2)n1	AF4-AF9 inh 60.2, RAD52 anneal inh 53.8 (no result: ERAP1 HTS inh) | RAD52 DNA ctr inactive
COc1ccc2c3c([nH]c2c1)[C@@H](CO)N(C(=O)NC1CCCC1)CC31CCN(C(=O)Nc2cccc(F)c2)CC1	none (no result: RAD54 inh)
COc1cc(C(=O)NC2CCN(C)CC2)ccc1Nc1ncc2c(n1)N(CCc1ccccc1)CCC(=O)N2C	RAD52 anneal inh 81 | RAD52 DNA ctr inactive
C[C@@H]1CN([C@@H](C)CO)C(=O)c2cc(C3=CCCC3)cnc2O[C@@H]1CN(C)Cc1cccnc1	none
COc1ccc(C2NCCc3c2[nH]c2ccccc32)cc1COc1ccc(F)cc1 (stereo not drawn)	AF4-AF9 inh inconclusive, RAD52 anneal inh 85.4 (no result: RAD54 inh, PGC1a acetyl inh) | RAD52 DNA ctr inactive
COc1ccccc1C#Cc1ccc([C@H]2[C@H]3CN(C(=O)C4CCCC4)CCCCN3[C@H]2CO)cc1	none (no result: INS-1E GSIS act)
CC(=O)N(C)C[C@H]1Oc2ccc(N)cc2CC(=O)N(C)C[C@@H]1C	none (no result: RAD54 inh, PGC1a acetyl inh, ERAP1 HTS inh, AF4-AF9 inh, RAD52 anneal inh)
CCCNc1nc2ccccc2n2c(C)nnc12	RAD52 anneal inh 73 | RAD52 DNA ctr inactive
Cc1cc2cc(CNC(=O)NC3CCCCC3)ccc2n1C	RAD52 anneal inh 66 (no result: INS-1E GSIS act) | RAD52 DNA ctr inactive
Cc1cc2[nH]c3c(c[n+](C)c4ccccc34)c2cc1C	RAD52 anneal inh 104.3 (no result: RAD54 inh, PGC1a acetyl inh) | RAD52 DNA ctr 8.46µM
CCN(CC)CCCN(C(=O)c1ccc(Br)cc1)c1nc(-c2ccc(OC)cc2)cs1	AF4-AF9 inh 31, RAD52 anneal inh 57 | RAD52 DNA ctr inactive
O=C1CC(c2ccccc2)NC(=S)N1 (stereo not drawn)	none (no result: PGC1a acetyl inh)
CN(C)CCCNC(=O)C(=O)Nc1cc2c3c(c1)CC(=O)N3CCC2	RAD52 anneal inh 97 | RAD52 DNA ctr inactive
C[C@@H]1CN([C@@H](C)CO)C(=O)c2cc(-c3cccc(C#N)c3)cnc2O[C@H]1CN(C)C(=O)C1CCC1	none (no result: INS-1E GSIS act)
COc1cccc(CN2[C@H](CO)[C@@H](c3ccccc3)C23CN(Cc2ccccc2OC)C3)c1	none (no result: RAD54 inh)
CCNC(=O)/C(C#N)=C/c1c(N2CCCCCC2)nc2c(C)cccn2c1=O	RAD52 anneal inh 94.6 (no result: INS-1E GSIS act) | RAD52 DNA ctr inactive
